Results on five molecules are retold here after PubChem BioAssay.

The source made the active and inactive calls.

The nature of test [1]: small molecules captured by biotinylated probe aFSTL3 – biochemical, small-molecule microarray, fluorescence 635/667, stem cell growth factor project, primary screen (AID 1064).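 Note: measures binding of the biotinylated anti-FSTL3 antibody to printed compounds.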 Particulars: higher = more signal.
Test [2] is described as follows: binders from COS7 lysate, DM2A8 probe, primary screen, torsin A project, cell lysate, small-molecule microarray, fluorescence 635/667 (AID 1065). Particulars: higher = more signal, COS7 lysate expressing mutant human TOR1A.
Test [3] in a line: small molecules captured by biotinylated probe aFGF2 – biochemical, small-molecule microarray, fluorescence 635/667, stem cell growth factor project, primary screen (AID 1067).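 Note: measures binding of biotinylated aFGF2 protein to printed compounds on slides; z-score merges feature fluorescence and signal-to-noise across triplicate slides.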 Conditions: higher = more signal.
The nature of test [4]: small molecules captured by biotinylated probe aFGF10 – biochemical, small-molecule microarray, fluorescence 635/667, stem cell growth factor project, primary screen (AID 1071).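 Note: score merges 667 nm spot intensity and signal to noise from triplicate slides.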 Particulars: higher = more signal.
The target in test [5] is Neurogenic locus notch homolog protein 2 (Homo sapiens) (UniProt Q04721). Nature of the test: small molecules binding Notch2 protein – biochemical, small-molecule microarray, 635 nm fluorescence, stem cell growth factors, primary screen (AID 1073). Particulars: higher = more signal.
For test [6], the target named is Pro-neuregulin-1, membrane-bound isoform (Homo sapiens) (UniProt Q02297). Nature of the test: small molecules binding neuregulin-1 protein – biochemical, small-molecule microarray, fluorescence 635/667, psychiatric disease protein project, primary screen (AID 1075).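 Note: score combines 667 nm spot fluorescence with signal to noise.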 Conditions: NRG1 binding, 635 nm fluorescence, higher = more signal.
For test [7], the system named is Neuregulin-1 EGF-like domain. Nature of the test: small molecules binding NRG1 EGF domain – biochemical, small-molecule microarray, 635 nm fluorescence, primary screen (AID 1081).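 Note: binding of the protein to compounds printed on small-molecule microarray slides.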 Conditions: higher = more signal.
A short description of test [8]: FRG1 expression reporter modulators in myotubes – cell-based, C2C12 myotubes, firefly/Renilla luciferase, luminescence, FRG1 inhibition for FSHD, primary screen (AID 1084). Particulars: FRG1 promoter luciferase, higher = more signal, called active from +8 up or from −8 down.
Test [9] can be described thus: small molecules captured by biotinylated probe aFST – biochemical, small-molecule microarray, fluorescence 635/667, stem cell growth factor project, primary screen (AID 1086).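 Note: score merges 667 nm fluorescence with signal-to-noise of each printed compound spot.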 Particulars: higher = more signal.
Test [10] can be described thus: binders of probe aHhip on microarray, primary screen, stem cell growth factor project, biochemical, small-molecule microarray, fluorescence 635/667 (AID 1087).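 Note: score merges spot fluorescence at 667nm with spot signal to noise ratio.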 Particulars: higher = more signal.
The test system of test [11] is PRMT1 (protein arginine N-methyltransferase 1). Description: small molecules binding arginine methyltransferase PRMT1 – biochemical, small-molecule microarray, 635 nm fluorescence, primary screen (AID 1088).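 Note: binding of Prmt1 protein to compounds spotted on small-molecule microarray slides.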 Conditions: higher = more signal.
Test [12] is described as follows: growth effects on S. cerevisiae YJM789 – YJM789 clinical isolate, OD600, 24 h, basal, primary screen (AID 1089).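 Note: growth of clinical yeast isolate S. cerevisiae YJM 789 seeded 1000 cells per well; test concentration not given here.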 Conditions: higher = more signal, called active from +8 up or from −8 down.
Test [13] in a line: S. pombe growth modifiers, basal conditions – strain 972, OD600, 24 h, no modulator, primary screen (AID 1090).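 Note: basal condition with compound alone and no growth modifier present; test concentration not given here.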 Conditions: S. pombe 972 growth, higher = more signal, called active from +8 up or from −8 down.
The nature of test [14]: budding yeast growth modifiers under rapamycin – strain BY4716, OD600, 96 h, primary screen (AID 1091). Note: test concentration not given here. Particulars: S. cerevisiae BY4716 + rapamycin, higher = more signal, called active from +8 up or from −8 down.
Test [15] addresses Torsin-1A-interacting protein 2 (Homo sapiens) (UniProt Q8NFQ8). Description: small molecules binding lysate-expressed LULL1 – cell lysate, human LULL1 lysate, 635/667 nm fluorescence, primary screen (AID 1092).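 Note: score merges per-feature 667 nm fluorescence with signal-to-noise.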 Conditions: small-molecule microarray, hLULL1 lysate binding, 635 nm fluorescence; higher = more signal.
A short description of test [16]: optical density change of DRC41 E. coli – strain DRC41, OD650, 24 h, E. coli filamentation project, primary screen (AID 1093).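 Note: MC1000 strain lacking acrAB efflux and sulA so SOS filamentation is blocked; test concentration not given here.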 Particulars: E. coli DRC41 growth, higher = more signal, called active from +8 up or from −8 down.
Test [17] in a line: probe aLefty2 binding to arrayed compounds – biochemical, biotinylated probe, 635/667 nm fluorescence, primary screen (AID 1094).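 Note: score merges spot fluorescence near 667 nm with spot signal-to-noise ratio.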 Particulars: small-molecule microarray, higher = more signal.
In test [18] the test system is Noggin (protein binding on small-molecule microarray). Description: small molecules binding Noggin protein – biochemical, 635/667 nm fluorescence, primary screen (AID 1095).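 Note: score merges 667 nm feature fluorescence with signal to noise over triplicate slides.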 Particulars: 635 nm fluorescence, higher = more signal.
Test [19] has as its target Neurogenic locus notch homolog protein 3 (Homo sapiens) (UniProt Q9UM47). Description: small molecules binding NOTCH3 protein – biochemical, 635/667 nm fluorescence, primary screen (AID 1096). Particulars: small-molecule microarray, 635 nm fluorescence, higher = more signal.
Test [20] is described as follows: probe aEGFR binding to arrayed compounds – biochemical, biotinylated probe, 635/667 nm fluorescence, primary screen (AID 1097).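 Note: probe is a biotinylated anti-EGFR antibody binding compounds printed on slides; score combines fluorescence near 667 nm and signal to noise of each spot.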 Particulars: small-molecule microarray, higher = more signal.

Chain of Neurogenic locus notch homolog protein 2 (Homo sapiens) (Q04721 whole entry, looked up, canonical isoform): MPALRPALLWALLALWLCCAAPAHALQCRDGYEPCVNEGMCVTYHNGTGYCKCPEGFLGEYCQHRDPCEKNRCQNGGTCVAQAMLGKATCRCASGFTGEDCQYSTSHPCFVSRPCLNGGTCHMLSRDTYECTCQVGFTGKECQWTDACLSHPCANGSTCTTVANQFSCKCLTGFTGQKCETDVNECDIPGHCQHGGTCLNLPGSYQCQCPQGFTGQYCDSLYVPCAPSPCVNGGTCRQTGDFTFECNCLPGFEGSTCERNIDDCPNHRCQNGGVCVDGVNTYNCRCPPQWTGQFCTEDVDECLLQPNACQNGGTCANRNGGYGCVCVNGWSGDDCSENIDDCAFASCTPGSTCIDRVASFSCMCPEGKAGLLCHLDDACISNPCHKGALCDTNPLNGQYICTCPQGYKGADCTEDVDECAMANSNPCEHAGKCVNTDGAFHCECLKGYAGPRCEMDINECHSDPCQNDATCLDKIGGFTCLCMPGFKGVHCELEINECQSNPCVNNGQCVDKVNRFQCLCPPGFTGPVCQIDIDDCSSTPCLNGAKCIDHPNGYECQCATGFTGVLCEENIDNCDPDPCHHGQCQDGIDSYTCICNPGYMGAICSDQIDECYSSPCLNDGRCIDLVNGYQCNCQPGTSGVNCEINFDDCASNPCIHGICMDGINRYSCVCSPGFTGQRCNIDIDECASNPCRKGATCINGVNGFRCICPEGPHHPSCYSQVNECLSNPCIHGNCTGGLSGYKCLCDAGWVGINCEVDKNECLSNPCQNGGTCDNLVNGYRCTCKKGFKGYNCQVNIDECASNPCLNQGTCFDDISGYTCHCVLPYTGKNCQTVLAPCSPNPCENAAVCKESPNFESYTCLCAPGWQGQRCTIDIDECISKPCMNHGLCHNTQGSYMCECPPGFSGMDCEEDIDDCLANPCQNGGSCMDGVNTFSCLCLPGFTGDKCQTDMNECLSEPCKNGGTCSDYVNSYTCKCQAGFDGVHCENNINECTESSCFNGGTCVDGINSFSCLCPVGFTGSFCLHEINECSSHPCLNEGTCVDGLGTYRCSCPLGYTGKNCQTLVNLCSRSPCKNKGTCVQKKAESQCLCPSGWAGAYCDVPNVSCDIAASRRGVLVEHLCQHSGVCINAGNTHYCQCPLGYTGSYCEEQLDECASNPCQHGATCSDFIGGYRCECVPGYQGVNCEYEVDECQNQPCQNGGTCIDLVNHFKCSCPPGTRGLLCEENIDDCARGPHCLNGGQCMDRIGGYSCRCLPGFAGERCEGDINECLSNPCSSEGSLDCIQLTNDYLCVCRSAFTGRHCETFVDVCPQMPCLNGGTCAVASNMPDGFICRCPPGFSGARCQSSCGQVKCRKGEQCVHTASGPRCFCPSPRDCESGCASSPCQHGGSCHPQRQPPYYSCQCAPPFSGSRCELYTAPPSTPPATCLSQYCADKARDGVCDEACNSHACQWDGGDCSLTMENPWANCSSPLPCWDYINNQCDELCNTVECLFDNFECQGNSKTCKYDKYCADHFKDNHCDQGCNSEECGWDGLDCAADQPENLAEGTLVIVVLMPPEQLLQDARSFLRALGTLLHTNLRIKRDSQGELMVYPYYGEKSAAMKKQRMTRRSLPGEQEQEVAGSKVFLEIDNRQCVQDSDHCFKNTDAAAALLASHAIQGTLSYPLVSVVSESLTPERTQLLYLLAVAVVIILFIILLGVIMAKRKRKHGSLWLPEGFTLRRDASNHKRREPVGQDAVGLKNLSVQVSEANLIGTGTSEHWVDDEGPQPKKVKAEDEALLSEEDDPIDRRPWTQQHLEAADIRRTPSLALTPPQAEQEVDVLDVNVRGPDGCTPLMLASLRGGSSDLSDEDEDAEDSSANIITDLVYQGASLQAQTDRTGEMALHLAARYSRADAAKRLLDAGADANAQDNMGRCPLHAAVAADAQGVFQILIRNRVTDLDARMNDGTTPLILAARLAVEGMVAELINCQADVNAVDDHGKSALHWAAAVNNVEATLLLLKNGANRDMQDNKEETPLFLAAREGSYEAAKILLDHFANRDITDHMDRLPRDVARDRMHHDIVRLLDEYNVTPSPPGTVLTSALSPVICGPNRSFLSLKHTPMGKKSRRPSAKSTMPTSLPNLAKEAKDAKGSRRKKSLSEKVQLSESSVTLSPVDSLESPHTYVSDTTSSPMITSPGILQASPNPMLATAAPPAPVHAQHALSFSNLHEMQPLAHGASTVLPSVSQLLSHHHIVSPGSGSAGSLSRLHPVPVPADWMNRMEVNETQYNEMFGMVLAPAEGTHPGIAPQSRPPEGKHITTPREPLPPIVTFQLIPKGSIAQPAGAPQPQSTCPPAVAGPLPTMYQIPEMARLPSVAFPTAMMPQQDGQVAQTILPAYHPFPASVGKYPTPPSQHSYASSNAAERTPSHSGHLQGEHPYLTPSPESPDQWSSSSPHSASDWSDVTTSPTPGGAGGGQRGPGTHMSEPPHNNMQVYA
Chain of Torsin-1A-interacting protein 2 (Homo sapiens) (Q8NFQ8 whole entry, looked up): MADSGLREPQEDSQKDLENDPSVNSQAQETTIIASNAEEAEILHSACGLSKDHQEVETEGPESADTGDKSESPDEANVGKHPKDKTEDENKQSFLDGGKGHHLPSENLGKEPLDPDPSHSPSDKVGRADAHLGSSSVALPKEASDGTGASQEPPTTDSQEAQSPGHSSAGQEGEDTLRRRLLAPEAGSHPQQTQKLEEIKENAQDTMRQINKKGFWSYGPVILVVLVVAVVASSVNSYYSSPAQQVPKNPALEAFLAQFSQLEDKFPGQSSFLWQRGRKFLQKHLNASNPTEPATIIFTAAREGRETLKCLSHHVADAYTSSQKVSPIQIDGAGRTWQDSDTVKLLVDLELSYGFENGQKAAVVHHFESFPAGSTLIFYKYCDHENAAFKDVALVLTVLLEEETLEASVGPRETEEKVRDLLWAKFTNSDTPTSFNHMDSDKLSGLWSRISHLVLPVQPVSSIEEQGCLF
Chain of Pro-neuregulin-1, membrane-bound isoform (Homo sapiens) (Q02297 whole entry, looked up, the tested form may be a part, canonical isoform): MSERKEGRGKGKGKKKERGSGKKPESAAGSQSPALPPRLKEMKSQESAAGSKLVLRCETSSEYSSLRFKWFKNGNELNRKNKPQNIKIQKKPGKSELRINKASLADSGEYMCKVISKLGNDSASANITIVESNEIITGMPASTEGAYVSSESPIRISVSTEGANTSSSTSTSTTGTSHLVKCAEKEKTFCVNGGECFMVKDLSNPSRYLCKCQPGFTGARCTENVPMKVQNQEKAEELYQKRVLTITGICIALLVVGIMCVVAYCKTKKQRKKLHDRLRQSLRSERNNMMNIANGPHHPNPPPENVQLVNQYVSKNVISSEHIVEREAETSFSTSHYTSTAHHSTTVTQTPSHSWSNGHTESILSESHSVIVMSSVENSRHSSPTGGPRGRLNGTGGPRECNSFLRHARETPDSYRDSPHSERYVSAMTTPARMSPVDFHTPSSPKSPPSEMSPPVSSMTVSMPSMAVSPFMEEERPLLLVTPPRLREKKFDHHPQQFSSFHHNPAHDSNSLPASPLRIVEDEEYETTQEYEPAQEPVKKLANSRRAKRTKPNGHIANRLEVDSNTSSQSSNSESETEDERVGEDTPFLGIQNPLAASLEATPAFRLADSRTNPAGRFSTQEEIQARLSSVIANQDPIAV

With `O=C1c2ccccc2[C@@]2(Cc3ccccc3N(Cc3ccccc3)C2=O)[C@H](c2ccc(CO)cc2)N1C1CCCCC1`, the composite z-score in test [1] is -0.382; in test [2] it was -0.832; in [3], -0.152; in test [4] it was -0.0341; in test [5], -0.203; in test [6], 0.662. The composite z-score was 1.37 in test [7]; -0.244 in [9]; -0.201 in test [10]; 1.21 in test [11]; 0.525 in test [15]; -0.239 in [17]. Moreover, the values for the composite z-score in [18], in test [19] and in test [20] were 0.61, 0.269 and -0.2, respectively. For the same molecule, the z-score is -0.0414 (inactive) in test [8]; -0.676 (inactive) in test [12]; 1.1 (inactive) in test [13]; -0.619 (inactive) in test [14]; -0.0011 (inactive) in test [16].
As for `CC(C)(C)OC(=O)CC[C@]1(C(=O)N2CCCCC2)N=C(c2ccc(OCCCO)cc2)O[C@H]1c1ccccc1N=[N+]=[N-]`, the composite z-score in test [1] was 1.14; in test [2] it was 0.933; in [3] it was -0.0328; in test [4] it was 0.877; in [5], 1.32; in test [6], 1.42. The composite z-score in [7] came to 1.3; in [9], 1.24; in [10], 0.0818; in test [11], 1.54; in test [15] it was 3.05; in test [17], 0.292. Also, the composite z-score is 1.21 in test [18], 1.01 in test [19] and 0.872 in test [20]. The z-score in test [8] was -0.275 (inactive); in [12], 0.589 (inactive); in [13], 0.402 (inactive); in test [14] it was 0.73 (inactive); in [16], 1.62 (inactive).
For the molecule `COC(=O)[C@@]1(Cc2ccc(OC)cc2)[C@H]2c3cc(C(=O)N4CCCC4)n(CCc4c[nH]c5cc(F)ccc45)c3C[C@H]2CN1C(=O)c1ccccc1`, the composite z-score in test [1] came to 0.785; in [2], 0.209; in test [3] it was 0.0181; in [4], 0.71; in test [5], 1.76; in [6] it was 2.12. For the same molecule, the composite z-score in test [7] was 1.18; in test [9], 2.35; in test [10] it was 0.28; in test [11] it was 1.09; in test [15], 3.54; in test [17], 0.776. For the same molecule, the composite z-score in test [18] was determined as 0.103; in test [19] it was 1.08; in test [20], 0.103. The z-score in [8] was -0.87 (inactive); in test [12] it was 0.548 (inactive); in test [13] it was 1.2 (inactive); in test [14] it was 1.75 (inactive); in test [16], 0.332 (inactive).
As to `COC(=O)[C@@]1(Cc2ccccc2)[C@H]2c3cc(C(=O)N(C)C)n(Cc4c(-c5ccccc5)noc4C)c3C[C@H]2CN1C(=O)c1ccccc1`, the composite z-score is 0.948 in test [1]; -0.287 in [2]; 0.308 in test [3]; 0.346 in test [4]; 1.66 in [5]; 1.81 in test [6]. The composite z-score in test [7] is 1.24; in [9] it was 1.41; in test [10] it was 0.162; in test [11], -0.248; in test [15], 2.7; in test [17] it was 0.531. For the same molecule, the composite z-score in [18] is -0.452; in [19] it was 0.303; in test [20], 0.235. In addition, the z-score is 1.6 (inactive) in [8]; 0.315 (inactive) in test [12]; 0.555 (inactive) in test [13]; 2.84 (inactive) in test [14]; -1.07 (inactive) in test [16].
With `COCCOC(=O)N1C(=O)[C@@]2(c3cc(C#CCCO)ccc31)[C@H](C(=O)NC[C@H](O)c1ccccc1)[C@H]1C(=O)O[C@H](c3ccccc3)[C@H](c3ccccc3)N1[C@@H]2c1ccc(O)cc1`, the composite z-score in test [1] is -0.221; in test [2] it was 0.464; in test [3], -0.0058; in test [4], 0.627; in [5], 0.026; in test [6], 1.48. The composite z-score in test [7] was 1.21; in test [9], 0.0399; in test [10], -0.134; in [11] it was 0.66; in [15], 2.35; in [17] it was -0.0862. For the same molecule, the composite z-score in test [18] is 1.7; in test [19], 0.459; in test [20], -0.137. Also, the z-score is -1.04 (inactive) in test [8]; 1.22 (inactive) in test [12]; 0.572 (inactive) in test [13]; 1.68 (inactive) in [14]; 0.856 (inactive) in test [16].
